Rab9 promoter act: qHTS Assay for Rab9 Promoter Activators; Huh7 Rab9 promoter-luciferase reporter, luminescence, 24 h; Potency, µM (series often up to 9.22 µM), inactives show at the top dose activation, negative = inhibition, usual class: activators; 2.8% of 320,000 active; AID 485297, 2010; also: % of control where 0% means no effect; nearly all actives have a fitted effect of over 60% in size
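Rab9 promoter-driven luciferase in stably transfected Huh7 cells; 1500 cells/well rested 2 h, exposed to compound in DMSO for 24 h at 37 °C, 5% CO2. Luminescence read 10 min after adding luciferase reagent at ambient temperature.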
ELG1 genotoxic: qHTS screen for small molecules that induce genotoxicity in human embryonic kidney (HEK293T) cells expressing luciferase-tagged ELG1 | 1.3% of 330,000 active | HEK293T ELG1-luciferase reporter, luminescence, 16 h | AID 504466, 2011 | Potency, µM (highest dose often 46 µM), inactives show at the top dose activity change, positive = activation, actives largely listed as activators; also: % of control where 0% means no effect; nearly all actives have a fitted effect of over 60% in size
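16 hr compound incubation (37 °C, 5% CO2) of HEK293T cells carrying luciferase-tagged ELG1; luciferase then measured by ONE-Glo luminescence after 30 min at RT.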
SMN2 splice up: qHTS Assay for Enhancers of SMN2 Splice Variant Expression | HEK293 SMN2-luciferase splicing reporter, luminescence, 30-36 h | Potency, µM (titrated, usually from 46.1 µM), for the others: at the top dose activity change, positive = activation, usual class: activators | 2.8% of 210,000 active | AID 1458, 2008; also: % of control where 0% means no effect; nearly all actives have a fitted effect of over 55% in size
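qHTS luciferase splicing reporter: luminescence rises when SMN2 exon 7 is included in transfected HEK293 cells. Compound exposure lasted 30-36 h at 37C, with 4.5 mM final sodium butyrate as control, followed by a ONE-Glo read.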
FLuc counter: qHTS profiling assay for firefly luciferase inhibitor/activator using purifed enzyme and Km concentrations of substrates (counterscreen for miR-21 project) | Luciferin 4-monooxygenase (Photinus pyralis), P08659 | purified FLuc, Km substrates, luminescence inhibition | Potency, µM (top dose mostly 57.5 µM), for the others: top-dose activity change, negative = inhibition, actives largely listed as inhibitors | 6.9% of 360,000 active | AID 588342, 2011;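 also: plate controls were vehicle for no effect and reference inhibitor for full effect; nearly all actives have a fitted effect of over 55% in size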
Target sequence (P08659 whole entry, looked up): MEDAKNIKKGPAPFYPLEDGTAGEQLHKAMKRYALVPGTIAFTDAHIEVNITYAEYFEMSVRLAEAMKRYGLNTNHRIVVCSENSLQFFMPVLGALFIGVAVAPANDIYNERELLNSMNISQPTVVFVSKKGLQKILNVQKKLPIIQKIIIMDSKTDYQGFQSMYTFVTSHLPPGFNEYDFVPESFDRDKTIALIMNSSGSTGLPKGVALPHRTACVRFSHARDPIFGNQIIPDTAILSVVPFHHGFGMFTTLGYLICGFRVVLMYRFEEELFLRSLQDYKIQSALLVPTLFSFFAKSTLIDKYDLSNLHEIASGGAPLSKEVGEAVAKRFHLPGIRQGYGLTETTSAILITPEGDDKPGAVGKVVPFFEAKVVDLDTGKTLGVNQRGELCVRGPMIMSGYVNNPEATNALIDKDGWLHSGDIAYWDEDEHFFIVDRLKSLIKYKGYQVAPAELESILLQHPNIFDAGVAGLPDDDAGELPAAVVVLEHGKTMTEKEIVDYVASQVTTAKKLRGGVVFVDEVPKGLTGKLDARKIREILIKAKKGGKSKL
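Purified P. pyralis luciferase (10nM final) with 10uM D-luciferin and 10uM ATP (Km levels) in 50mM Tris acetate pH 7.5, 10mM Mg acetate, 0.01% Tween-20, 0.05% BSA; qHTS 6-point titration, ~60 µM downward; luminescence read.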
NPC1 prom act: qHTS Assay for NPC1 Promoter Activators; Huh7 NPC1 promoter luciferase reporter, 24 h; Potency, µM (highest dose often 9.22 µM), without a hit: top-dose activation, actives largely listed as activators; 2.4% of 320,000 active; AID 485313, 2010; also: % of control where 0% means no effect; nearly all actives have a fitted effect of over 60% in size
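Luciferase expression driven by the NPC1 promoter was measured in stably transfected Huh7 cells after a 24 h compound incubation, using a luciferase reagent and a luminescence read.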
ELG1 repair inh: qHTS screen for small molecules that inhibit ELG1-dependent DNA repair in human embryonic kidney (HEK293T) cells expressing luciferase-tagged ELG1. HEK293T ELG1-luciferase reporter, luminescence, 16 h; DNA damage induced by 5-fluorouridine. AID 504467, 2011. Potency, µM (top dose mostly 46.1 µM), for the others: top-dose activity change, negative = inhibition, actives largely listed as inhibitors. 2.3% of 330,000 active; also: % is scaled to controls: 0 for no effect and ±100 for the full control effect; nearly all actives have a fitted effect of over 55% in size
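DMSO vehicle served as the neutral condition. Each well held 2,000 cells given 5-fluorouridine plus compound; after 16 hr at 37 °C/5% CO2, ONE-Glo was added and luciferase measured 30 min later.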
Active calls of the source: *; ? = inconclusive; . = not tested or not shown; [ ] = dose if it differs, or a comment. Only some compounds are listed: those with a hit (about 9.2% of all), similar ones and a draw of the others. Calls follow the shape of the dose curve; as a rule, active = well fitted curve in the direction sought with a large enough effect; inconclusive = small, poorly fitted or top-dose-only effect, or another doubt; inactive = no such curve, though single readings can be large; an effect the other way counts as inactive or inconclusive. Potency is read from the fitted curve at half-maximal effect.

SMILES	Rab9 promoter act	ELG1 genotoxic	SMN2 splice up	FLuc counter	NPC1 prom act	ELG1 repair inh
COc1cccc(NC(=O)c2oc3ccccc3c2NC(=O)C2CC2)c1	13%	-26%	-37%	2%	1%	13µM*
Cc1nc2ccc(N=NC3=C(O)CCCC3=O)cc2s1	-3%	?	?	11µM*	5%	?
COC(=O)c1ccc(N(C(=O)c2ccco2)C(C(=O)NC2CCCC2)c2ccco2)cc1 (stereo not given)	-3%	2%	24%	2%	0%	11%
Cc1ccccc1OCC(=O)N/N=C/c1cn(C)c2ccccc12	13%	-2%	.	15µM*	-1%	-12%
COc1cc(C2=NOC(C(=O)N3CCCCCC3)C2)cc(OC)c1OC (stereo not given)	-5%	1%	.	1%	2%	7.3µM*
COc1ccccc1C1=Nn2c(nc3sc(C(=O)Nc4ccccc4Cl)c(C)c3c2=O)SC1	.	.	.	-8%	.	.
COc1ccc(Nc2nc(C)c3ccccc3n2)cc1	2.5µM*	?	35µM*	-5%[2.3 µM]	?	?
C/C(=N\NC(=O)c1ccccc1F)c1cccc(NC(=O)c2ccc(C)cc2)c1	?	?	.	2.4µM*	?	?
O=C(Nc1nc(-c2ccccn2)cs1)c1ccc2c(c1)OCCO2	1.8µM*	?	.	1.1µM*	2.8µM*	?
CCC1=C(c2ccc(C)cc2)S(=O)(=O)N=C1N1CCC(C(=O)Nc2ccccc2C(=O)OC)CC1	.	.	.	0%	.	.
Cc1ccc(OCCC(=O)Nc2ccc3c(c2)OCO3)cc1	-1%	0%	.	-3%	3%	?
Cc1cc(-c2csc(Nc3ccccn3)n2)ccc1F	1.6µM*	?	.	1.7µM*	1.4µM*	?
COCCCNC(=O)c1ccc(-n2c(-c3ccccc3)cc3c2CCC(C)C3)cc1 (stereo not given)	.	.	.	-5%	.	.
COc1ccc(OC)c(C(=O)CSc2nccc(-c3ccc(Br)cc3)n2)c1	-5%	-3%	6%	0%	0%	?
NC(=O)c1ccccc1OCC(=O)Nc1ccc(Cl)c(Cl)c1	0.35µM*	1.2µM*	.	0.67µM*	0.35µM*	?
CC(=O)c1cccc(NC(=O)c2ccc(NS(C)(=O)=O)cc2)c1	6%	1%	11%	-19%	2%	?
O=C(c1c[nH]c(C(=O)N2CCN(c3ccccc3F)CC2)c1)c1cccc(Cl)c1Cl	-13%	-13%	-53%	3%	-25%	-17%
Cn1c(=O)c2c(nc(Br)n2CC(=O)C23CC4CC(CC(C4)C2)C3)n(C)c1=O	-2%	-2%	-17%	4%	13%	15µM*
COCCNC(=O)C(=O)Nc1cccc(Br)c1	3%	?	-13%	-1%	3%	?
CC(C)CC(=O)Nc1ccc2oc(-c3ccncc3)nc2c1	?	14%	4%	15µM*	?	?
Cc1ccc(C(=O)Nc2cccc(C(=O)N3CCOCC3)c2)cc1	2µM*	?	?	9.5µM*	4µM*	?
C/C(=N\Nc1nc(-c2ccccc2)cs1)c1cccs1	2µM*	?	2.8µM*	0.85µM*	3.5µM*	?
COC(=O)c1ccc(COC(=O)[C@@H]2CC(O)CN2S(=O)(=O)c2ccccc2[N+](=O)[O-])cc1 (stereo not given in full)	-16%	0%	.	-1%	-6%	-12%
CCCCn1cnc2c(sc3nc4c(cc32)CSC(C)(C)C4)c1=O	1.1µM*	?	4µM*	1.1µM*	0.63µM*	?
COc1ccc(C(=O)COC(=O)c2cccnc2SC)cc1	-9%	0%	3%	3.8µM*	4%	3%
SMILES	Rab9 promoter act	ELG1 genotoxic	SMN2 splice up	FLuc counter	NPC1 prom act	ELG1 repair inh
COc1cc(/C=C2/SC(=S)N(C)C2=O)ccc1OC(=O)c1ccco1	-11%	10%	13%	-15%	13%	?
CCN(CC)c1ccc2nc3c4ccccc4c(=O)cc-3oc2c1	1.1µM*	0.82µM*	.	0.48µM*	0.56µM*	?
CC(C)n1c(SC2C(=O)CC(C)(C)CC2=O)nc2c1c(=O)n(C)c(=O)n2C	5%	10%	11µM*	0%	-4%	2%
Cc1ccc(CNC(=O)COc2ccc(S(=O)(=O)N3CCCC3)cc2)cc1	0%	0%	.	7%	-6%	-2%
CCN(CC)S(=O)(=O)c1ccc(N2CCOCC2)c(NC(=O)CC23CC4CC(CC(Br)(C4)C2)C3)c1	1%	0%	-13%[1.84 µM]	1%	-7%	9.2µM*
Nc1ccc2nc(SCC(=O)N3CCOCC3)sc2c1	23%	14%	.	-14%	13%	?
COc1ccc(-c2cnc(C)o2)cc1S(=O)(=O)Nc1ccc(OC(F)(F)F)cc1	.	.	.	-2%	.	.
Cc1ccc(S/C=C\C(=O)c2ccccc2)cc1	11%	18µM*	-3%	0.13µM*	10%	?
CCCCCCCCCCCCCCCCCCc1ccc(C(=O)/C=C/C(=O)O)cc1	.	.	7%	.	.	.
COc1ccccc1OCc1ccc(C(=O)NCc2cccnc2)o1	-6%	-2%	-9%	-1%	-3%	-10%
COc1ccc(C(=O)NCC(=O)OCc2csc(-c3ccccc3)n2)cc1	0%	5%	-16%	17µM*	1%	?
COc1ccc2nc(NC(=O)C3CCCO3)sc2c1 (stereo not given)	?	?	.	9.5µM*	1.1µM*	?
CC(C)(C)c1ccc(OCc2ccc(C(=O)NN)o2)cc1	0.79µM*	?	.	15µM*	0.4µM*	?
O=C(Cc1ccc([N+](=O)[O-])cc1)NNC(=O)c1ccc2c(c1)OCO2	3%	10%	.	6%	1%	1%
O=C(Cn1nnc2ccccc21)OCC(=O)c1ccc(Cl)cc1	1%	0%	.	?	-3%	-4%
Cc1cc(C)c(NC(=O)C(C)n2c(=O)cc(-c3ccccc3)c3c(C)nn(C)c32)c(C)c1 (stereo not given)	.	.	.	-1%	.	.
COc1cccc(CC(=S)N2CCOCC2)c1	10%	3%	12%[1.84 µM]	-2%	6%	19%
CCn1cc(C(=O)NCCc2ccc(Cl)cc2)c(=O)c2cc(S(=O)(=O)N3CCc4ccccc4C3)ccc21	.	.	-2%	-3%	.	.
CCOC(=O)c1ccc(NC(=O)c2nsc3ccccc23)cc1	.	.	5.6µM*	2.4µM*	.	.
CCCc1cc(NCc2ccccn2)n2nc(C)c(-c3ccccc3)c2n1	-27%	-12%	.	4%	-6%	21µM*
CC(=O)CSc1nc2c(c(=O)[nH]c(=O)n2C)n1CCCc1ccccc1	3%	?	.	0%	1%	-1%
O=C(CSc1ncnc2sc3c(c12)CCCC3)N1CCC(c2noc3ccc(F)cc23)CC1	-7%	-5%	-50%	2%	-7%	-15%

Bioassay records deposited in PubChem by National Center for Advancing Translational Sciences (NCATS).
